Assay results as given in PubChem BioAssay AID2783 (National Center for Advancing Translational Sciences (NCATS), 2010).
Records with an inconclusive call do not appear. Calls come from the whole dose curve; as a rule, active = well fitted inhibition curve with a large enough effect in the polarisation, with a control signal flat (not every such curve was filed as active); inconclusive = small, poorly fitted or top-dose-only effect, or effect the other way, or a change in a side signal; inactive = no such curve, though single readings can be large or run the other way; the % refers to the polarisation.

molecular target: Menin (Homo sapiens) (UniProt O00255); experiment: Confirmation of Inhibitors Targeting the Menin-MLL Interaction in MLL Related Leukemias: Competition With Fluorescein Labeled MLL-derived Peptide; conditions: Fluorescence polarization, fluorescein-MLL peptide displacement from menin; series mostly up to 100 µM; activity change, negative = inhibition: at the top concentration
% is set by controls: 0 for no effect and ±100 for the full control effect.

Menin (Homo sapiens), sequence (O00255 whole entry, looked up): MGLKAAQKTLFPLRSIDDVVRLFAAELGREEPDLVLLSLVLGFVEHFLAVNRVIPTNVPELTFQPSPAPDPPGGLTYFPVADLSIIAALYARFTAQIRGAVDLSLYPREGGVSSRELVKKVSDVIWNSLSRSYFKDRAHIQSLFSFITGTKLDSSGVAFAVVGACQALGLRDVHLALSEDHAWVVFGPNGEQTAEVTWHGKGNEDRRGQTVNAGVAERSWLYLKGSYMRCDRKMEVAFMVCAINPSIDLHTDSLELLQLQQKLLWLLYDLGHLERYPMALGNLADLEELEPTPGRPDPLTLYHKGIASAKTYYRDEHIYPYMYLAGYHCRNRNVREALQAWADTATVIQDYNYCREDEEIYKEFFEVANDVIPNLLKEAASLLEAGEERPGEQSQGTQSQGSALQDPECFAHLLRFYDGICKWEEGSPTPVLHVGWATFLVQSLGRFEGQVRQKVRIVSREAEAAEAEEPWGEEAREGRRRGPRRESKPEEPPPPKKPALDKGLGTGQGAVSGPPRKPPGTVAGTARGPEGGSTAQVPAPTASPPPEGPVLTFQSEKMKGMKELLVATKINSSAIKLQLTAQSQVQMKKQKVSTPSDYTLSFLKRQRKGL

Activity change, negative = inhibition, inactive:
COc1cc(NC(=O)c2cccnc2)c(OC)cc1NC(=O)c1ccc(Br)cc1 2.22%
O=C(O)c1cc(S(=O)(=O)O)cc(Nc2c3ccccc3nc3ccccc23)c1O -0.894% [at 288 µM]
Cc1[nH][nH]c(=O)c1C(c1c(C)[nH][nH]c1=O)c1cn(Cc2ccccc2Cl)c2ccccc12 -9.42% [at 288 µM]
Cc1cc2ccccc2nc1SCC(=O)Nc1nc(-c2ccccc2)cs1 17.8% [at 288 µM]
O=c1cc(O)c2ccccc2n1Cc1ccccc1F -15.9%
COc1ccc(N(C(=O)c2ccncc2)S(=O)(=O)c2ccc(Cl)cc2)cc1 -1.48%
CCN(CC)c1nc(-c2ccc(C(=O)NN)cc2)nc(-c2ccc(C(=O)NN)cc2)n1 -6.99% [at 288 µM]
Cc1nc(C)c(-c2ccc(SCc3ccccc3F)nn2)s1 -13%
O=C(Nc1ccc2ccccc2c1)c1cn(-c2ccccc2)nc1-c1cccs1 -8.29%
Cc1ccc(NS(=O)(=O)c2csc(C(N)=O)c2)cc1C 1.62% [at 288 µM]
O=C(Cn1nc(-c2ccccc2)ccc1=O)N1CCCCC1 2.68% [at 288 µM]
COc1cc(/C=C2/C(=O)N(c3ccc(Br)cc3)N=C2C)cc(OC)c1OC -0.325% [at 288 µM]
Cn1c(=O)[nH]c(=O)c2c1nc(Br)n2CCSc1nc2ccccc2o1 -1.95% [at 288 µM]
NC(=O)c1cc2ccccc2o/c1=N/NC(=O)c1cccc(F)c1 -12.4%
CCCc1nc2c(=O)[nH]c3ccccc3c2o1 -14.1%
Cn1ncc2c(N3CCCCC3)nc(NCCCO)nc21 -12.3%
COc1ccc(C)cc1N(C(=O)c1snc(C(N)=O)c1N)C(C(=O)NC1CCCC1)c1ccc(F)cc1 (stereo not drawn) 8.37% [at 288 µM]
CCOc1ccc(NC(=O)c2cccc(OC(=S)N3CCC(C)CC3)c2)cc1 -20.4%
Cc1cccc(NC(=O)CSc2nc3ccc(NC(=O)CSc4nnnn4-c4ccccc4)cc3s2)c1C 36.8% [at 288 µM]
O=C(/C=C/c1ccccc1)Nc1nnc(SCC(=O)c2ccc3ccccc3c2)s1 -0.0809%
Cc1cccc(Nc2nnc(SCC(=O)NC(=O)Nc3ccc4c(c3)OCCO4)s2)c1 -16%
Cc1ccc(C(C[N+](=O)[O-])c2c(C)[nH]n(-c3ccccc3)c2=O)cc1 (stereo not drawn) -2.87%
CCn1cnc2c1c(=O)n(CC(=O)O)c(=O)n2Cc1ccccc1 -2.36% [at 288 µM]
COc1ccccc1NS(=O)(=O)c1cc(NC(=O)Nc2ccc(Cl)cc2Cl)ccc1N1CCCCC1 -8.05%
O=C(Cn1c(=O)c2c3c(sc2n(Cc2ccccc2)c1=O)CCCC3)NCCO 2.27% [at 288 µM]
CN1C[C@@H]2C[C@H]1CN2c1cc2c(cc1F)c(=O)c(C(=O)O)cn2C1CC1 -17.6%
COc1ccc(OC)c(C(c2c(C)[nH][nH]c2=O)c2c(C)[nH][nH]c2=O)c1 -15.1% [at 288 µM]
CN[C@H]1[C@H](O)[C@@H](O[C@@H]2[C@H](O)[C@@H](O[C@H]3OC(CN)=CC[C@H]3N)[C@@H](N)C[C@H]2N)OC[C@@]1(C)O -4.31%
COc1cc(OC)cc(C(=O)N/N=C/c2ccc(OC)c(COc3ccc4ccccc4c3)c2)c1 -9.2%
CCCNC(=O)c1ccc2c(=O)c(O)c(C)[nH]c2c1 -14.9%
CCOC(=O)N1CCN(C(=O)c2oc3ccc(S(=O)(=O)N(CC)CC)cc3c2C)CC1 -1.38% [at 288 µM]
C=C1CCC[C@]2(C)C[C@H]3OC(=O)C(CNCCN(CC)CC)[C@H]3CC12 (stereo partly drawn) -4.69%
CC(=O)c1cccc(OCC(O)CNCC2COc3ccccc3O2)c1 (stereo not drawn) 0.566%
